# Measurements: ChEMBL document CHEMBL1157539, “Thousands of chemical starting points for antimalarial lead identification” (Nature, 2010)
# Legend:
# Type in all cases: functional
# Plasmodium falciparum [1] = assay: GSK_TCMDC: Inhibition of Plasmodium falciparum 3D7 in whole red blood cells, using parasite LDH activity as an index of growth. Test compounds present at 2uM
# Plasmodium falciparum [2] = assay: GSK_TCMDC: Inhibition of Plasmodium falciparum Dd2 in whole red blood cells, using parasite LDH activity as an index of growth. Test compounds present at 2uM
# HepG2 = assay: GSK_TCMDC: Percent inhibition of human HepG2 cell line. Test compounds present at 10uM.
Structure (SMILES),Inhibition (Plasmodium falciparum [1]) [%],Inhibition (Plasmodium falciparum [2]) [%],Inhibition (HepG2) [%]
Clc1ccc(Nc2nc3nonc3nc2Nc2ccc(Cl)c(Cl)c2)cc1,99,92,75
OCCCCCCNc1nc(NCc2ccccc2-c2ccc(C(F)(F)F)cc2)nc(N2CCNCC2)n1,89,16,13
Cc1ccccc1C1CCN(C2CCC(NC(=O)/C=C/c3ccc(OC(F)(F)F)cc3)CC2)CC1 (centres undefined),100,67,96
Cc1cccc(CNc2nc(C)cc(N[C@@H](Cc3ccccc3)C(=O)NC3CCCC3)n2)c1.O=C(O)C(F)(F)F,100,97,51
COc1ccccc1CCNc1nc(C)cc(N[C@@H](Cc2ccccc2)C(=O)NCCOc2ccccc2)n1.O=C(O)C(F)(F)F,100,76,20
O=C(O)C(F)(F)F.O=S(=O)(/C=C/c1ccccc1)N(Cc1ccc(-c2ccc(CNCCc3ccccn3)cc2)cc1)CC1CCCCN1 (centres undefined),100,97,46
O=C(Nc1ccc(-c2nc3ccccc3[nH]2)cc1)C1CCN(Cc2ccccc2)CC1,100,82,12
Cc1nc(N)nc(N)c1OCCCOc1ccccc1Br.Cl,94,96,57
CC(C)(C)c1ccc(-c2csc(NC(=O)CC(c3ccccc3)c3ccccc3)n2)cc1,86,64,3
N#Cc1cccc(C(=O)N2CCOC(CCN3CCC(c4ccccc4)CC3)(c3ccc(Cl)c(Cl)c3)C2)c1 (centres undefined),87,49,51
CC(C)Sc1nc2c(c(=O)n1Cc1ccco1)C1(CCCCC1)Cc1ccccc1-2,100,99,10
CO/C(=C\C=C\c1cc2cc(Cl)c(Cl)cc2[nH]1)C(=O)NCCN1CCCCC1,81,86,16
CC(C)(C)SC1SC(SC(C)(C)C)C(OC(=O)c2ccccc2)C(OC(=O)c2ccccc2)C1OC(=O)c1ccccc1 (centres undefined),95,45,0
O=C(NCc1ccc(F)cc1)Nc1ccc(-c2ccc(-c3nc4ccccc4[nH]3)cc2)cc1,100,98,43
CCCCNC(=O)[C@@H]1CCCN1C(=O)c1ccc(O)c(-c2ccc(Cl)c(Cl)c2)c1,98,92,0
Cc1c(O)cccc1Nc1ccnc2ccc(C(F)(F)F)cc12.Cl,96,51,0
Cc1nnsc1C(=O)Nc1cccc(-c2ccc(-c3nc4cc(C(F)(F)F)ccc4[nH]3)cc2)c1,99,97,62
N#Cc1ccc2[nH]cc(CN3CCC4(CC3)CN(CCNCc3ccccc3)C(=O)O4)c2c1.O=C(O)C(F)(F)F,100,0,0
Cc1cccc2nc(-c3cccc(-c4ccc(NC(=O)CN5CCN(C)CC5)cc4)c3)[nH]c12,100,99,45
Nc1nc(N)c2c(ccc3c2ncn3Cc2ccccc2)n1,96,96,71
Cc1ccc(NC(=O)N2CCN(CCCCCNC(=O)/C=C/c3ccc(Cl)c(Cl)c3)CC2)cc1C,94,0,7
CCCC[C@@H](C(=O)NCc1ccccc1C(F)(F)F)N1C(=O)CCC1C(=O)Nc1ccc([N+](=O)[O-])cc1 (some centres undefined),94,2,7

Structure (SMILES),Inhibition (Plasmodium falciparum [1]) [%],Inhibition (Plasmodium falciparum [2]) [%],Inhibition (HepG2) [%]
CC(C)COc1ccc(Cl)cc1Cc1ccc(-c2nc3ccc(F)cc3[nH]2)o1,97,49,35
C=CCN1C(=O)C(=Cc2cc(Br)ccc2O)SC1=Nc1ccccc1,96,55,0
CC(C)NCc1ccc(-c2ccc(NS(=O)(=O)c3cccc4cccnc34)cc2)cc1.O=C(O)C(F)(F)F,90,45,27
O=C(O)C(F)(F)F.O=C1CCCN1CCCNCc1cccc(-c2ccc(-c3nc4ccccc4[nH]3)s2)c1,97,0,0
COc1ccc2nccc([C@@H](O)CN3CCC(NCCOc4ccccc4[N+](=O)[O-])CC3)c2c1.O=C(O)C(=O)O,100,98,4
Cc1cccc2nc(-c3cccc(-c4cccc(NC(=O)CNc5ccc(C(N)=O)cc5)c4)c3)[nH]c12,100,56,15
O=C(NCc1ccccc1)C1Cc2c([nH]c3ccc(Br)cc23)C2(CCN(Cc3ccccc3)CC2)N1 (centres undefined),98,70,15
Cc1cc(N[C@@H](CC(C)C)C(=O)NCCc2ccccc2)nc(NCCc2ccc(F)cc2)n1.O=C(O)C(F)(F)F,98,53,12
CC1(C)S(=O)(=O)CC(O)CS1(=O)=O,98,9,8
O=c1cc(NCC2(CNCc3cn(Cc4ccccc4)c4ccccc34)CCCCC2)[nH]c2ccccc12,100,56,27
COc1ccccc1NC(=O)Nc1ccc(-c2ccc(-c3nc4cc(C(F)(F)F)ccc4[nH]3)cc2)cc1,100,61,52
Cc1ccc(N)cc1-c1nc(NC2CC(C)(C)NC(C)(C)C2)nc2c1ccc(=O)n2-c1c(F)cccc1F,98,1,0
CCCNC[C@@H](O)[C@H](Cc1ccccc1)NC(=O)c1cc(NCC)cc(N2CCCC2=O)c1,100,76,0
COc1c(C2CCN(CCCCNC(=O)c3cc(-c4ccc(C#N)cc4)n[nH]3)CC2)ccc2c1CCCC2,86,15,36
CCCCCOc1c(CCC)cc(Cc2cnc(N)nc2N)cc1CCC,94,0,58
CN1CCC(N(Cc2ccc(-c3ccc(C(F)(F)F)cc3)nc2)C(=O)Cn2c(CCc3cccc(F)c3F)cc(=O)c3ccccc32)CC1.O=C(O)C(O)C(O)C(=O)O,91,85,60
COc1ccc(C=NN=c2cc(C)[nH]c3ccccc23)c(OC)c1,100,94,24
COc1ccc(-c2nonc2NC(=O)c2ccc(OC(C)C)cc2)cc1OC,100,99,11
CC(NC(=O)c1ccc(O)c(-c2ccc(Cl)c(Cl)c2)c1)C(=O)NCCN1CCCCC1 (centres undefined),97,3,0
Cc1cc(N2CCCC2)nc(Nc2ccc(NC(=O)C3CCCC3)cc2)n1,100,81,27
Cl.O=C(C=Cc1ccc(C(=O)Nc2ccc(C3=NCCN3)cc2)cc1)Nc1ccc(C2=NCCN2)cc1,97,100,0
